This is an account of results in PMC7862700, “An all-to-all approach to the identification of sequence-specific readers for epigenetic DNA modifications on cytosine”.

Assay in all cases: DAPPL (digital affinity profiling via proximity ligation, sequencing); 10 mM Tris-HCl pH 7.5, 50 mM NaCl, 1 mM DTT, 4% glycerol, room temperature, 30 min; GST-TFs on glutathione beads, 16-mer random dsDNA library, 0.1% formaldehyde crosslink after washing; high values mean tight binding
One assay addresses T1, FEV (Homo sapiens, UniProt Q99581 1-238).
T1 sequence: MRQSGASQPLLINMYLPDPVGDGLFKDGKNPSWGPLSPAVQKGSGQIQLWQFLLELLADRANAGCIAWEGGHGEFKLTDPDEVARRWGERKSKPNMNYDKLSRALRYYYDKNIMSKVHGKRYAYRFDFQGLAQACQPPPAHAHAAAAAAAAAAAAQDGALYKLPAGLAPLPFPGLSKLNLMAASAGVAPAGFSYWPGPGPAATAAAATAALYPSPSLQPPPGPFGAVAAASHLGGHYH
The settings on record: protein: recombinant; tags: N-terminal GST; dsDNA, one strand shown. The method in brief:
(§1)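 Binding signal is given per hexamer as its read frequency for a factor divided by its frequency in the tag-only sample. GST-fused human transcription factors were expressed in yeast, captured on glutathione beads, barcoded with DNA and pooled with that sample, then incubated with 200 nmole of a 16-mer random double-stranded DNA library in Tris/NaCl/DTT/glycerol buffer for 30 min at room temperature. The pools were then washed, crosslinked, proximity-ligated, amplified by PCR and sequenced on an Illumina NextSeq500.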

The target in a further assay is ETV5 (Homo sapiens, UniProt P41161 1-510). The settings on record: protein: recombinant; tags: N-terminal GST; dsDNA, one strand shown. In a few lines: as §1
Sequence of ETV5 (P41161 whole entry): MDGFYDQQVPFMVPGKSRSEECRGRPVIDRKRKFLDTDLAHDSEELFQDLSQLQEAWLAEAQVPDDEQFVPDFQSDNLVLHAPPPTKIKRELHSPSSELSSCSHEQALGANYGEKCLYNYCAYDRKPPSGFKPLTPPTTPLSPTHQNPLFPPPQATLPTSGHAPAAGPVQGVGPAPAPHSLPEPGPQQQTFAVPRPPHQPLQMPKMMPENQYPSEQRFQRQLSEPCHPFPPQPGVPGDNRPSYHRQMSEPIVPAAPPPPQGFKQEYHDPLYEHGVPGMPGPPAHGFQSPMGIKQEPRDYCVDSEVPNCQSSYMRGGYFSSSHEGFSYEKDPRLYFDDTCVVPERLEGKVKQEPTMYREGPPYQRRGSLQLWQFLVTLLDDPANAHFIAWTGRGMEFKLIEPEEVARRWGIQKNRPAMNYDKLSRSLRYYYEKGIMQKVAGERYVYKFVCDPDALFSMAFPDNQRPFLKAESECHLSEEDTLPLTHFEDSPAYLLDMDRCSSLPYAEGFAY
Another assay has as its target HSF1 (Homo sapiens, UniProt Q00613 1-529). The settings on record: protein: recombinant; tags: N-terminal GST; chain copies: 3; dsDNA, one strand shown. In a few lines: as §1
A further assay deals with T2, SPIC (Homo sapiens, UniProt Q8N5J4 1-248).
T2 sequence: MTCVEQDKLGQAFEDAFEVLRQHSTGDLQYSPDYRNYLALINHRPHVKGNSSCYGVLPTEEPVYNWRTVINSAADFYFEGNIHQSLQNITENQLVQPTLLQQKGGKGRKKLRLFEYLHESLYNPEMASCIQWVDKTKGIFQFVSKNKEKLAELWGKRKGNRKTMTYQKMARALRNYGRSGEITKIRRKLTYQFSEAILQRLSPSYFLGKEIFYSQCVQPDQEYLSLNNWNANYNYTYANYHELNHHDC
To be noted: protein: recombinant; tags: N-terminal GST; dsDNA, one strand shown. The method in brief: as §1

Another assay addresses ELF4 (Homo sapiens, UniProt Q99607 1-663). To be noted: protein: recombinant; tags: N-terminal GST; dsDNA, one strand shown. In a few lines:
as §1

Another assay deals with T3, ELK4 (Homo sapiens, UniProt P28324-2 1-405).
T3 sequence: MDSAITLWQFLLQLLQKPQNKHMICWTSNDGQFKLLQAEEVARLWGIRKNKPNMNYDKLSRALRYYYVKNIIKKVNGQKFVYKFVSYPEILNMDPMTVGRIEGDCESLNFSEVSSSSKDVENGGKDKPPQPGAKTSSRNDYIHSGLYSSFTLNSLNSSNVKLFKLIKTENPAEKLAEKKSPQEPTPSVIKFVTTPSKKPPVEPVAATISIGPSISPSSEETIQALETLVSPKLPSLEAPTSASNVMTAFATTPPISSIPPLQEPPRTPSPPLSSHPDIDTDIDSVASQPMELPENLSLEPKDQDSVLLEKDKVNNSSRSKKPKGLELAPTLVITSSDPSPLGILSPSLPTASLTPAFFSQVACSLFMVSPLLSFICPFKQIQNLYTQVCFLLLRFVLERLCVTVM
The settings on record: protein: recombinant; tags: N-terminal GST; dsDNA, one strand shown. In a few lines:
as §1

The target in the next assay is T4, ETV2 (Homo sapiens, UniProt O00321 1-342).
T4 sequence: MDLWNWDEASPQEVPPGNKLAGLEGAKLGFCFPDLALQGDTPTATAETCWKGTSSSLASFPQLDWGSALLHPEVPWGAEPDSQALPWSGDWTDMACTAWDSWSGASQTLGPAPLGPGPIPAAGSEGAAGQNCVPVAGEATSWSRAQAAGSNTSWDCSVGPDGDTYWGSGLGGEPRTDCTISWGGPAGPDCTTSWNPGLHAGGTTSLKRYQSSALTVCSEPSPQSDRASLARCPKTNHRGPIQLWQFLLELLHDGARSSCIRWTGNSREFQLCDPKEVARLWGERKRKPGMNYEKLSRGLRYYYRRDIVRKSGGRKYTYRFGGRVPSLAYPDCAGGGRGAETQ
To be noted: protein: recombinant; tags: N-terminal GST; dsDNA, one strand shown. In a few lines:
as §1

For the next assay, the target named is T5, ELF3 (Homo sapiens, UniProt P78545 1-371).
T5 sequence: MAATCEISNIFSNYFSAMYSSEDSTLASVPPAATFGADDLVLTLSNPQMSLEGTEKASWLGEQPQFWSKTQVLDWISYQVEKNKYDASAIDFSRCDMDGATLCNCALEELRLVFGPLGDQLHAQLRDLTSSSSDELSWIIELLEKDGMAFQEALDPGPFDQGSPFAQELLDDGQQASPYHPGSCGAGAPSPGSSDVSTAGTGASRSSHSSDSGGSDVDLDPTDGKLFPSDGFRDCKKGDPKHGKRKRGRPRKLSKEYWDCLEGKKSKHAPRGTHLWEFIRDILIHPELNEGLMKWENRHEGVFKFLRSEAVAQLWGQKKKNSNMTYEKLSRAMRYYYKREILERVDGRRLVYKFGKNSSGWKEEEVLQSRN
The settings on record: protein: recombinant; tags: N-terminal GST; dsDNA, one strand shown. The method in brief:
as §1

The next assay has as its target CRX (Homo sapiens, UniProt O43186 1-299). The settings on record: protein: recombinant; tags: N-terminal GST; dsDNA, one strand shown. In a few lines:
as §1

The target in another assay is ETV1 (Homo sapiens, UniProt P50549 1-477). To be noted: protein: recombinant; tags: N-terminal GST; dsDNA, one strand shown. The method in brief:
as §1

A further assay has as its target T6, ERF (Homo sapiens, UniProt P50548 1-548).
T6 sequence: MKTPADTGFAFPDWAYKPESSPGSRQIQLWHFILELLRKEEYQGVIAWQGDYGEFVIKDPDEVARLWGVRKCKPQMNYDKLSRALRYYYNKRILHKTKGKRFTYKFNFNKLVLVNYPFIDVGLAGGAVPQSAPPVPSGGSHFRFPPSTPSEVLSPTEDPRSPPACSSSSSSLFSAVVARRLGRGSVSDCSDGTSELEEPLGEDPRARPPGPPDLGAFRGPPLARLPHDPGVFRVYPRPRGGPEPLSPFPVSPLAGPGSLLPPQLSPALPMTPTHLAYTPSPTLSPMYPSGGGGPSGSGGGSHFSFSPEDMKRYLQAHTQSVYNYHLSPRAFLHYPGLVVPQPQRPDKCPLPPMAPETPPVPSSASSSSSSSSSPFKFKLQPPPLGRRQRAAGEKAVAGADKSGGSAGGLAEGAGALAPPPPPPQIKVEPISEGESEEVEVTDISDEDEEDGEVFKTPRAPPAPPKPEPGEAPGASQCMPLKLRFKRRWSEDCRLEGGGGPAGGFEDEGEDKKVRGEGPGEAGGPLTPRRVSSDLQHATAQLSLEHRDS
The settings on record: protein: recombinant; tags: N-terminal GST; dsDNA, one strand shown. In a few lines: as §1

The next assay concerns the target T7, ETV3L (Homo sapiens, UniProt Q6ZN32 1-361).
T7 sequence: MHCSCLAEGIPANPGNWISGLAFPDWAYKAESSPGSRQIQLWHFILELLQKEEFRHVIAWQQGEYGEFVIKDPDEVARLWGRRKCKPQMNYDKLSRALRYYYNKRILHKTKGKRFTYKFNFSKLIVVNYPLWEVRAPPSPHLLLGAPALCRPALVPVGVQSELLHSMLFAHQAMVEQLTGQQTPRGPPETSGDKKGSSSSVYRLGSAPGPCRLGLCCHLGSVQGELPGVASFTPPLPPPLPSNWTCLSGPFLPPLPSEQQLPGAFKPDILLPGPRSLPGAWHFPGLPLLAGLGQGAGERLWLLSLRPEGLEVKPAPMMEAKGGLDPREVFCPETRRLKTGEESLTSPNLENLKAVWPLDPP
The settings on record: protein: recombinant; tags: N-terminal GST; dsDNA, one strand shown. The method in brief:
as §1

For a further assay, the target named is T8, ETS2 (Homo sapiens, UniProt P15036 1-469).
T8 sequence: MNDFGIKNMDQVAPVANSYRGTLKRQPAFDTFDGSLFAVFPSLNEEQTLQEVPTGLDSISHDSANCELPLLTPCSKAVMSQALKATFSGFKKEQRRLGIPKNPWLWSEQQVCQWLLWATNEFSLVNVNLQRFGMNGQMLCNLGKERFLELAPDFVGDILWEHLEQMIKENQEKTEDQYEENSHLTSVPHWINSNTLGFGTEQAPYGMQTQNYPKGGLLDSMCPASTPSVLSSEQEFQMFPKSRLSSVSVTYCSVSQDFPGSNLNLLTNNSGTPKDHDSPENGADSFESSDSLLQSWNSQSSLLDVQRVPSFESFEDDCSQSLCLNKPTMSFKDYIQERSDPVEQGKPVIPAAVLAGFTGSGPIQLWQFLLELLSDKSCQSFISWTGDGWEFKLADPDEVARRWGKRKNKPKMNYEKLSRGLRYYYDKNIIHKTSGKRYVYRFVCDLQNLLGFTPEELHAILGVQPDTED
The settings on record: protein: recombinant; tags: N-terminal GST; dsDNA, one strand shown. The method in brief: as §1

The next assay has as its target T9, SPDEF (Homo sapiens, UniProt O95238 1-335).
T9 sequence: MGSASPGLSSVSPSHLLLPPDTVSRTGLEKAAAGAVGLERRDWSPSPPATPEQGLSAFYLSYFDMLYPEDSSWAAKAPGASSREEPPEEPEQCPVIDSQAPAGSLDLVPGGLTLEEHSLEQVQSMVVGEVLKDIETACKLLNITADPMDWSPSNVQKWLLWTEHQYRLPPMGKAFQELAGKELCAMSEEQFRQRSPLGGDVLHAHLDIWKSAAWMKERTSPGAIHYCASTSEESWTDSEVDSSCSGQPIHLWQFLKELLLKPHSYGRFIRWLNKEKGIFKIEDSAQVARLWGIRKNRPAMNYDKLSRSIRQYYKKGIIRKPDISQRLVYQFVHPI
To be noted: protein: recombinant; tags: N-terminal GST; dsDNA, one strand shown. The method in brief:
as §1

For the next assay, the target named is T10, ETV7 (Homo sapiens, UniProt Q9Y603 1-341).
T10 sequence: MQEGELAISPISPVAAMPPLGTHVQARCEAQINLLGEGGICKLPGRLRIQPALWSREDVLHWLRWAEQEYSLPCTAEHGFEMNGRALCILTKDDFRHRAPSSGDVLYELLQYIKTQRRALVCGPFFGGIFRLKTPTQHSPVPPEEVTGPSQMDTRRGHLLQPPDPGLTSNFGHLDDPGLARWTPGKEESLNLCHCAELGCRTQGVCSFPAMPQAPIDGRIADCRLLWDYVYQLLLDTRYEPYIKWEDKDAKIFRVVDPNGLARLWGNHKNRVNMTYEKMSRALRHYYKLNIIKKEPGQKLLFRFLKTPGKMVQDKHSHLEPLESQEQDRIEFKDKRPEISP
The settings on record: protein: recombinant; tags: N-terminal GST; dsDNA, one strand shown. The method in brief:
as §1

For a further assay, the target named is T11, ELF5 (Homo sapiens, UniProt Q9UKW6-2 1-255).
T11 sequence: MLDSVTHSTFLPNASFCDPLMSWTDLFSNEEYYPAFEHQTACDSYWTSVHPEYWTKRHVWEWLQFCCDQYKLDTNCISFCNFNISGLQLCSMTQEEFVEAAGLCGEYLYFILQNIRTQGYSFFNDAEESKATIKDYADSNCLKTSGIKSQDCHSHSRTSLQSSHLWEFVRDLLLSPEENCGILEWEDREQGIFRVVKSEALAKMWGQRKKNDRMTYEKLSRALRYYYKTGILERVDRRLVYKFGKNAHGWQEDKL
To be noted: protein: recombinant; tags: N-terminal GST; dsDNA, one strand shown. The method in brief: as §1

A further assay has as its target T12, ETV3 (Homo sapiens, UniProt P41162-2 1-143).
T12 sequence: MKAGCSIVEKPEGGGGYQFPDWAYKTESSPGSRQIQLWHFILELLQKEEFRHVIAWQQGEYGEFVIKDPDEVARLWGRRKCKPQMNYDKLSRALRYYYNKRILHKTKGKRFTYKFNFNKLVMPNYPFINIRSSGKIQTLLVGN
The settings on record: protein: recombinant; tags: N-terminal GST; dsDNA, one strand shown. The method in brief:
as §1

In the next assay the target is ETV6 (Homo sapiens, UniProt P41212 1-452). The settings on record: protein: recombinant; tags: N-terminal GST; dsDNA, one strand shown. The method in brief: as §1
Sequence of ETV6 (P41212 whole entry): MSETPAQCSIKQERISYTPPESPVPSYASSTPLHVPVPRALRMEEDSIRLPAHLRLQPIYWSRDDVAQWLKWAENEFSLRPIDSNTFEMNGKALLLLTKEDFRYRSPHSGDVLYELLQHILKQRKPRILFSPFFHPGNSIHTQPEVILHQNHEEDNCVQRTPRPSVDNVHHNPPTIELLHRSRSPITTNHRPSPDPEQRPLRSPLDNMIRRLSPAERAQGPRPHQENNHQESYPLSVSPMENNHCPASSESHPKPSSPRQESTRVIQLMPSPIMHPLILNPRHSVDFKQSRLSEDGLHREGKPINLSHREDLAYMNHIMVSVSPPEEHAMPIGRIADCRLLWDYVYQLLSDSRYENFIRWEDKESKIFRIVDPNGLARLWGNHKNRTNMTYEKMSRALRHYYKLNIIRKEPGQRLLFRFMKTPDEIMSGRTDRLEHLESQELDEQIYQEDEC

Sequence of CRX (O43186 whole entry): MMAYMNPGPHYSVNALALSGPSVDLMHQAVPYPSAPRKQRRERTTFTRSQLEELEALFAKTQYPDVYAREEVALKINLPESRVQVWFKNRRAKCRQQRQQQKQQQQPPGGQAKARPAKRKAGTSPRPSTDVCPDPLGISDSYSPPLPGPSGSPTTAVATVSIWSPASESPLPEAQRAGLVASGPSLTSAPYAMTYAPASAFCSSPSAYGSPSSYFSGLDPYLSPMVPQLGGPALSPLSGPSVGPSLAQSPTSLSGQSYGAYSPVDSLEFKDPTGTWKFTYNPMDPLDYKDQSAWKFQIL
Sequence of HSF1 (Q00613 whole entry): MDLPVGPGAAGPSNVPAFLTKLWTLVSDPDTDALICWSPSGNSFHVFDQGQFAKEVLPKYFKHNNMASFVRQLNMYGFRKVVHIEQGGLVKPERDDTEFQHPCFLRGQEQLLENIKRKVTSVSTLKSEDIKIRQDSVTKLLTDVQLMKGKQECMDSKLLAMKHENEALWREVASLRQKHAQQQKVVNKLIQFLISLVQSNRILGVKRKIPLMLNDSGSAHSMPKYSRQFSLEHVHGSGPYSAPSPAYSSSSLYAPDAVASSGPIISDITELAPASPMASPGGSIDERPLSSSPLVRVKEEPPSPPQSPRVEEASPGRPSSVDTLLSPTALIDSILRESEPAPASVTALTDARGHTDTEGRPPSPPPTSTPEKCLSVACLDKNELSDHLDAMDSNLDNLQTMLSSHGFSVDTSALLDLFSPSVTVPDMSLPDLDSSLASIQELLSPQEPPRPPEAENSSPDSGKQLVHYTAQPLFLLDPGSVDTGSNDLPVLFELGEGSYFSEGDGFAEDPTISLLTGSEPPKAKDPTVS
Sequence of ELF4 (Q99607 whole entry): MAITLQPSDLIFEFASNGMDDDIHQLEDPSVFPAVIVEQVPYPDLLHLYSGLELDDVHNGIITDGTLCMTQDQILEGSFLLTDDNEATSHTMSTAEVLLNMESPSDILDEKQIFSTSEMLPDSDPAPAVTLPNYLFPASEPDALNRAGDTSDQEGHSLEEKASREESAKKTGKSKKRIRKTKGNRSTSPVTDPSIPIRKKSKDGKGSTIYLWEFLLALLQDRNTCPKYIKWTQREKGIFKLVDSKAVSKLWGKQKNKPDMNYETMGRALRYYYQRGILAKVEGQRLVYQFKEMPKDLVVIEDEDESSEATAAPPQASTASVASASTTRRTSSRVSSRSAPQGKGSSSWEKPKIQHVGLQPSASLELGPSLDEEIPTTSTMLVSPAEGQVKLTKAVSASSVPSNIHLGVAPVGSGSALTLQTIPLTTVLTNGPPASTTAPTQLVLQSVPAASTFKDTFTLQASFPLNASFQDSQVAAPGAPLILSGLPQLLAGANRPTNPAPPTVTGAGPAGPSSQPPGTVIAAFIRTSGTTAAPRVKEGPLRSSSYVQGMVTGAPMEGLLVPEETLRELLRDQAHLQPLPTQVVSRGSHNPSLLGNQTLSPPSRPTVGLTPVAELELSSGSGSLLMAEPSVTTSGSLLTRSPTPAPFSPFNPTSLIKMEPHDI
Sequence of ETV1 (P50549 whole entry): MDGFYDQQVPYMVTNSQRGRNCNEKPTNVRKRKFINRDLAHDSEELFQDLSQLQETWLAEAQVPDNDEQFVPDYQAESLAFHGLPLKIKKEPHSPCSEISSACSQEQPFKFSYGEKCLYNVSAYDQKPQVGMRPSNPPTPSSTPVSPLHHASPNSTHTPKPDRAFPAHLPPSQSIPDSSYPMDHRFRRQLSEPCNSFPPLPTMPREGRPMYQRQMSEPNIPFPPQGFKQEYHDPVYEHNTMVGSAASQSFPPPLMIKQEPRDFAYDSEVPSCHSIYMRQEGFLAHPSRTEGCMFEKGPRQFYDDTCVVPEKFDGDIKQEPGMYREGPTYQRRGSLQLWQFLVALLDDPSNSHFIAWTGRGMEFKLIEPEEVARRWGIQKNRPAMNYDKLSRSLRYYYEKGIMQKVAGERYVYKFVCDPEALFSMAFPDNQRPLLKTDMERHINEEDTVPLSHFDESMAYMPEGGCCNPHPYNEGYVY

Regarding CTAAGA, the binding signal with FEV is 1.08 fold enrichment (6-mer frequency, TF over GST control); with ETV5 it was 1.24 fold enrichment (6-mer frequency, TF over GST control); with HSF1 it was 1.64 fold enrichment (6-mer frequency, TF over GST control); with SPIC it was 1.18 fold enrichment (6-mer frequency, TF over GST control); with ELF4, 1.27 fold enrichment (6-mer frequency, TF over GST control); with ELK4, 1.16 fold enrichment (6-mer frequency, TF over GST control). For the same sequence, the binding signal in the assay with ETV2 was 1.2 fold enrichment (6-mer frequency, TF over GST control); with ELF3, 1.24 fold enrichment (6-mer frequency, TF over GST control); with CRX, 2.05 fold enrichment (6-mer frequency, TF over GST control); with ETV1 it was 1.22 fold enrichment (6-mer frequency, TF over GST control); in the assay with ERF, 1.08 fold enrichment (6-mer frequency, TF over GST control); in the assay with ETV3L it was 1.21 fold enrichment (6-mer frequency, TF over GST control). Further, the binding signal with ETS2 is 1.17 fold enrichment (6-mer frequency, TF over GST control); with SPDEF, 1.15 fold enrichment (6-mer frequency, TF over GST control); in the assay with ETV7 it was 1.25 fold enrichment (6-mer frequency, TF over GST control); with ELF5 it was 1.2 fold enrichment (6-mer frequency, TF over GST control); with ETV3 it was 1.17 fold enrichment (6-mer frequency, TF over GST control); with ETV6 it was 1.23 fold enrichment (6-mer frequency, TF over GST control).
